The campaign covered roughly 410,000 compounds. About 2,000 (0.49%) were called active. Another 8% or so got no clear call; they are omitted. Calls come from the whole dose curve; tested in HEK293 reporter line. This excerpt belongs to a sample that is enriched for actives.
Assay: qHTS Assay for Foot and Mouth Disease Virus Antivirals: Primary Screen against the MLPCN compound library; note: nearly all actives have a fitted effect of over 55% in size
Conditions: FMDV antiviral cell-based qHTS; series mostly up to 57.9 µM; activity, negative = inhibition: at the top concentration
Potency is the fitted concentration of half-maximal effect.

Compound	Potency	activity, negative = inhibition
O=C(CN1CCN(c2ccccn2)CC1)Nc1cccc(C(F)(F)F)c1		-43.4% (inactive)
Cc1cc(C)c2sc(N(CCN(C)C)C(=O)c3c(F)cccc3F)nc2c1		-30.3% (inactive)
CCc1nnc(NC(=O)c2nc(S(=O)(=O)Cc3ccccc3)ncc2Cl)s1	20 µM (active)	
O=C(COc1ccc(Br)cc1)N1CCN(c2ccccc2)CC1		-33.6% (inactive)
COc1ccccc1N1CCN(C(=O)c2ccccc2Oc2ccccc2)CC1		-42.1% (inactive)
Cc1ccsc1C(=O)Nc1ccc2c(c1)OCCO2	22.4 µM (active)	
CC(C)(C)n1ncc2c(=O)n(CC(=O)NCc3ccccc3)cnc21	20 µM (active)	
O=C(c1ccco1)N1CCN(c2ncnc3c(-c4ccc(Cl)cc4)nsc23)CC1		-30.7% (inactive)
O=C(c1ccco1)N1CCN(c2ncnc3c2[nH]c2ccc(Br)cc23)CC1	31.6 µM (active)	
CN1CCN(c2ncnc3c2[nH]c2ccc(F)cc23)CC1		-35.1% (inactive)
Cc1cc(NC(=O)c2ccc(N(C)S(=O)(=O)c3ccccc3)cc2)no1		-30.5% (inactive)
c1ccc(-c2cn3c(n2)-c2ccccc2C3)cc1	7.94 µM (active)	
C=CCOc1ccc(/C=C2/C(=O)ON=C2C)cc1OCC	31.6 µM (active)	
CCOC(=O)C1(CCOc2ccccc2)CCN(Cc2ccc(OC)c(O)c2)CC1		-30.3% (inactive)
COc1ccccc1Nc1cc(C)nc2c(C)ccc([N+](=O)[O-])c12		-34.1% (inactive)
COc1ccc(C(=O)Nc2ccc(C)cn2)c(OC)c1		-97.6% (inactive)
COc1cc(OC)cc(C(=O)Nc2nnc(SCC(=O)NCc3ccco3)s2)c1	inactive	
COc1ccc(-c2cc(-c3ccccc3O)[nH]n2)cc1		-68.9% (inactive)
COc1ccccc1NS(=O)(=O)c1cccc(C(=O)N/N=C/c2ccc(N3CCOCC3)cc2)c1		-31.5% (inactive)
O=c1c2ccccc2sc2ccc(C#CC3(O)CCCCC3)cc12		-68.8% (inactive)
Cc1ccccc1CS(=O)(=O)c1cn(CC(=O)N2CCC(C)CC2)c2ccccc12		-30.3% (inactive)
Cc1nn(-c2ccccc2)nc1C(=O)NN		-32% (inactive)
O=Cc1cc(Cl)ccc1OCCN1CCC(Cc2ccccc2)CC1		-35.1% (inactive)
CCN(CC)c1ccc2c(Cl)c(Br)c(=O)oc2c1	31.6 µM (active)	
CCOC(=O)C1CCN(S(=O)(=O)c2cccc(C(=O)Nc3ccccc3)c2)CC1		-33.4% (inactive)
O=C(COc1ccc(Oc2ccccc2)cc1)NCc1cn2ccccc2n1		-32.5% (inactive)
Cc1ccc(Nc2nc(N)nc(CN3CCN(c4ccccc4F)CC3)n2)cc1		-33% (inactive)
Cn1c(=O)c2c(nc(N3CCCCC3)n2CC(O)COc2ccccc2)n(C)c1=O (centres undefined)		-33.1% (inactive)
Fc1ccccc1-c1csc(=Nc2cccnc2)n1CCCn1ccnc1		-40% (inactive)
